Experimental data reported in PubChem BioAssay (EPA / NIEHS).
Inconclusive results are not listed. Activity calls are given as the source filed them. The calls were made as follows, unless noted: active = hit-call score of the fitted dose curve at least 0.9, where 1 is the maximum; inactive = score below 0.9.

Target: human Thyroid Receptor alpha (THRa1), THRA (gene 7067) (UniProt P10827)
Assay: ATG_THRa1_TRANS: Attagene TRANS-FACTORIAL HepG2 Assay for human Thyroid Receptor alpha (THRa1) (AID 2283014; active = hit-call score of the fitted dose curve at least 0.9, where 1 is the maximum)
Settings: not given
In short: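 Transcripts from GAL4-UAS-driven reporters, measured after 24 h compound exposure by RT-PCR plus capillary electrophoresis of 6-FAM-labeled fragments, were fitted for gain of signal relative to DMSO. Cells: transiently transfected HepG2 expressing NR-Gal4 chimeras.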

Chain of human Thyroid Receptor alpha (THRa1), THRA (gene 7067) (P10827 whole entry, looked up): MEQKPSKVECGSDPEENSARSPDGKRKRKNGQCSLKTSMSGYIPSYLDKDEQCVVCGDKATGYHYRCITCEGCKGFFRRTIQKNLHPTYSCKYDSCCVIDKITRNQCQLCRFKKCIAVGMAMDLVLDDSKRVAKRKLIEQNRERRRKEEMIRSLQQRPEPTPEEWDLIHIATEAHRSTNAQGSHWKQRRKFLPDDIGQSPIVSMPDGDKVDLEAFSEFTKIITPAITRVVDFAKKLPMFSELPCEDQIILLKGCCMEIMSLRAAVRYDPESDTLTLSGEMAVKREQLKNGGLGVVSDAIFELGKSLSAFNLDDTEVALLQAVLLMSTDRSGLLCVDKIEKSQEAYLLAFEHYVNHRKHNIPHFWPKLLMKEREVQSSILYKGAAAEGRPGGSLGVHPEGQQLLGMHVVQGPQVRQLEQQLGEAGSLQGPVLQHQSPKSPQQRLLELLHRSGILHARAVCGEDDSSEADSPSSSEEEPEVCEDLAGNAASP
Chain of E-selectin (Homo sapiens) (P16581 whole entry, looked up): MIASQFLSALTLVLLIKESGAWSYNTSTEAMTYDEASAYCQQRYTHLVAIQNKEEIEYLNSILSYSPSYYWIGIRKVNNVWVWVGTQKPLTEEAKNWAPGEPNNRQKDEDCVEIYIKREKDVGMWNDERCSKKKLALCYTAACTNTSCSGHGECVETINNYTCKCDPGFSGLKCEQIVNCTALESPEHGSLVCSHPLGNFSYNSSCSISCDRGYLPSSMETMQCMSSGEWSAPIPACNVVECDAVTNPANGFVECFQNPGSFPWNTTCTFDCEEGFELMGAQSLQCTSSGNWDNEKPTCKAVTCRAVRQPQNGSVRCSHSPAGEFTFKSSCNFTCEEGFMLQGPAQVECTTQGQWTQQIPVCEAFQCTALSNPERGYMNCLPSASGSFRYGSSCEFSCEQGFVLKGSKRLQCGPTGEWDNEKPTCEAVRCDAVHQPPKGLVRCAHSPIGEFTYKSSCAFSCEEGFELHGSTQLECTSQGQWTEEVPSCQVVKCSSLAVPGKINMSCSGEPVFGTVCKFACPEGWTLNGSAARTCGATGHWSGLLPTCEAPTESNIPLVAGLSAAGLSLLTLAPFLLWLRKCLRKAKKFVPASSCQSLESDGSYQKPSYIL

| SMILES | outcome | AC50 |
| --- | --- | --- |
| Nc1c(Cl)cc(Cl)cc1[N+](=O)[O-] | inactive | – |
| COc1cc([C@@H]2c3cc4c(cc3[C@@H](O[C@@H]3O[C@@H]5CO[C@@H](C)O[C@H]5[C@H](O)[C@H]3O)[C@H]3COC(=O)[C@H]23)OCO4)cc(OC)c1O | inactive | – |
| CC(C)C(OC(=O)c1ccccc1)C(C)(C)COC(=O)c1ccccc1 (stereo not drawn) | inactive | – |
| COc1ccc(N)c([N+](=O)[O-])c1 | inactive | – |
| C[Si](C)(C)O[Si](C)(C)C | inactive | – |
| Nc1c(S(=O)(=O)O)cc(Br)c2c1C(=O)c1ccccc1C2=O | inactive | – |
| O=C(O)CNc1ccccc1 | inactive | – |
| CCCCCCC(C)Nc1ccc(Nc2ccccc2)cc1 (stereo not drawn) | – | 27.1 µM (active) |
| COC(=O)Nc1ccc(Cl)c(Cl)c1 | inactive | – |
| CCCC(=O)C(CC)Sc1ccoc1C (stereo not drawn) | inactive | – |
| COc1ccc(CCC(C)=O)cc1 | inactive | – |
| O=C(Nc1ccc2c(c1)Cc1ccccc1-2)C(F)(F)F | inactive | – |
| C[C@H](CCC(=O)NCC(=O)O)[C@H]1CC[C@H]2[C@@H]3[C@H](O)C[C@@H]4C[C@H](O)CC[C@]4(C)[C@H]3C[C@H](O)[C@]12C | – | 68.7 µM (active) |
| N#Cc1ccc(CC(=O)c2cccc(C(F)(F)F)c2)cc1 | – | 42 µM (active) |
| CC(C)=CCCC(C)CCOC=O (stereo not drawn) | inactive | – |
| C=CCCC(=O)/C=C/C1C(C)=CCCC1(C)C (stereo not drawn) | inactive | – |
| COS(=O)(=O)O | inactive | – |

Read-out: E-selectin (Homo sapiens) (UniProt P16581)
Assay: BSK_3C_Eselectin: BioMAP Diversity Plus: 3C Assay for Eselectin Biomarker Activity (AID 2283015);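 as to outcome: cell surface E-selectin protein quantified by ELISA 24 h after dosing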
Settings: primary human endothelial cells (HUVEC); actives raise or lower the signal
In short: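 E-selectin ELISA readout, fitted bidirectionally relative to DMSO, taken 24 h post-dosing in HUVEC cultures of the 3C system. Overt cytotoxicity tracked with sulforhodamine B staining of parallel wells.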

| SMILES | outcome | AC50 |
| --- | --- | --- |
| CCCCOC(=O)CCCCCCCC(=O)OCCCC | inactive | – |
| c1ccc(CCc2ccccc2)cc1 | – | 28.7 µM (active) |
| C=C(C)[C@H]1CC=C(C)C(=O)C1 | inactive | – |
| CC1(C)C2=CCCC(C)(C)[C@]23CC[C@H]1C3 | – | 32.8 µM (active) |
| C=CC(C)(O)CCC=C(C)C (stereo not drawn) | inactive | – |
| CS(=O)(=O)c1ccc(C2=C(c3ccccc3)C(=O)OC2)cc1 | inactive | – |
| COc1cc(Cl)c(OC)cc1N | inactive | – |

Read-out: Interleukin-1 alpha (IL1a), IL1A (gene 3552)
Assay: BSK_BE3C_IL1a: BioMAP Diversity Plus: BE3C Assay for Interleukin-1 alpha (IL1a) Biomarker Activity (AID 2283016)
Settings: primary human bronchial epithelial cells; actives raise or lower the signal
In short: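 BE3C primary human bronchial epithelium; cpd 24 h; IL-1a by ELISA; bidirectional fit vs DMSO; parallel SRB (0.1% SRB, 10% TCA fix, 560 nm) for cytotoxicity.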

| SMILES | outcome | AC50 |
| --- | --- | --- |
| CCCCOC(=O)CCCCCCCC(=O)OCCCC | inactive | – |
| c1ccc(CCc2ccccc2)cc1 | – | 27 µM (active) |
| C=C(C)[C@H]1CC=C(C)C(=O)C1 | inactive | – |
| CC1(C)C2=CCCC(C)(C)[C@]23CC[C@H]1C3 | inactive | – |
| C=CC(C)(O)CCC=C(C)C (stereo not drawn) | inactive | – |
| CS(=O)(=O)c1ccc(C2=C(c3ccccc3)C(=O)OC2)cc1 | inactive | – |
| COc1cc(Cl)c(OC)cc1N | inactive | – |

Read-out: Monocyte Chemoattractant Protein-1 (MCP1), CCL2 (gene 6347)
Assay: BSK_3C_MCP1: BioMAP Diversity Plus: 3C Assay for Monocyte Chemoattractant Protein-1 (MCP1) Biomarker Activity (AID 2283017)
Settings: primary human endothelial cells (HUVEC); actives raise or lower the signal
In short: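 MCP-1 was measured by ELISA 24 h after dosing in primary HUVEC 3C cultures and fitted in both directions relative to DMSO; cytotoxicity was checked by SRB total-protein staining in parallel wells.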

| SMILES | outcome |
| --- | --- |
| C=C(C)[C@H]1CC=C(C)C(=O)C1 | inactive |
| C=CC(C)(O)CCC=C(C)C (stereo not drawn) | inactive |
| COc1cc(Cl)c(OC)cc1N | inactive |

Read-out: Monocyte Chemoattractant Protein-1 (MCP1), CCL2 (gene 6347)
Assay: BSK_4H_MCP1: BioMAP Diversity Plus: 4H Assay for Monocyte Chemoattractant Protein-1 (MCP1) Biomarker Activity (AID 2283018)
Settings: primary human endothelial cells (HUVEC); actives raise or lower the signal
In short: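 ELISA read-out of MCP-1 from human vascular endothelial primary cells taken at 24 hours after compound exposure. Activity was fitted in both directions relative to DMSO, which served as negative control.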

| SMILES | outcome | AC50 |
| --- | --- | --- |
| CCCCOC(=O)CCCCCCCC(=O)OCCCC | inactive | – |
| c1ccc(CCc2ccccc2)cc1 | – | 32.1 µM (active) |
| C=C(C)[C@H]1CC=C(C)C(=O)C1 | inactive | – |
| CC1(C)C2=CCCC(C)(C)[C@]23CC[C@H]1C3 | inactive | – |
| C=CC(C)(O)CCC=C(C)C (stereo not drawn) | inactive | – |
| CS(=O)(=O)c1ccc(C2=C(c3ccccc3)C(=O)OC2)cc1 | inactive | – |
| COc1cc(Cl)c(OC)cc1N | inactive | – |

Read-out: Human Leukocyte Antigen - DR isotype (HLADR), HLA-DRA (gene 3122)
Assay: BSK_3C_HLADR: BioMAP Diversity Plus: 3C Assay for Human Leukocyte Antigen - DR isotype (HLADR) Biomarker Activity (AID 2283019);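 as to outcome: ELISA of cell-surface HLA-DR on HUVEC 24 h after dosing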
Settings: primary human endothelial cells (HUVEC); actives raise or lower the signal
In short: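 Bidirectional fitting against DMSO was applied to the HLA-DR ELISA signal from human umbilical vein endothelial cells, 24 h post-dose. Cytotoxicity came from parallel SRB total-protein staining; 3C proliferation was counted by SRB at 48 h.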

| SMILES | outcome | AC50 |
| --- | --- | --- |
| CCCCOC(=O)CCCCCCCC(=O)OCCCC | inactive | – |
| c1ccc(CCc2ccccc2)cc1 | – | 15.3 µM (active) |
| C=C(C)[C@H]1CC=C(C)C(=O)C1 | inactive | – |
| CC1(C)C2=CCCC(C)(C)[C@]23CC[C@H]1C3 | – | 29.1 µM (active) |
| C=CC(C)(O)CCC=C(C)C (stereo not drawn) | inactive | – |
| CS(=O)(=O)c1ccc(C2=C(c3ccccc3)C(=O)OC2)cc1 | inactive | – |
| COc1cc(Cl)c(OC)cc1N | inactive | – |
